The values that follow come from ChEMBL document CHEMBL1201862, “PubChem BioAssay data set” (2004).

Screen size: about 56,000 sequences; about 3,400 (6.1%) were called active. No stated cut-off is given here; in the data, active = GI50 up to about 1.1 µM and inactive = higher. Only a sample is shown. Results with a measured potency or affinity are listed apart.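 Assay format: 96-well plates, 48-hour exposure. GI50: concentration for 50% inhibition of growth.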

For the assay, the system named is HOP-62. Briefly: NCI tumour cell line growth inhibition, 48 h.
On to “cis-Bis[[(trimethylsilyl)methyl]amino]tetrachloroplatinum(IV), CHEMBL2146191”, for which the GI50 amounted to 20.6 µM.
To “[Bis(aminomethyl)diethylsilane]tetrachloroplatinum(IV), CHEMBL2146203” belongs 1.7 µM; to “mu-(1,7-nanodiamine-N,N')bis-(cis-aminedichloroplatimum (II)), CHEMBL2146215”, 7.64 µM; to CISPLATIN, CHEMBL11359, 1.82 µM.
To “[Bis(aminomethyl)dimethylsilane]tetrachloroplatinum(IV), CHEMBL2146190” belongs 6.61 µM; to “[Bis(aminomethyl)tetramethylenesilane]tetrachloropaltinum(IV), CHEMBL2146189”, 6.32 µM.
Then “[Bis(aminomethyl)dimethylsilane]dichloroplatinum (II), CHEMBL2146201”, with 35.3 µM.
“[Bis(aminomethyl)tetramethylenesilane]dichloropaltinum(II), CHEMBL2146205” showed a GI50 of 39.7 µM.
“[Bis(aminomethyl)ethylmethylsilane]tetrachloroplatinum(IV), CHEMBL2146192”: the GI50 was found to be 4.91 µM.
Then “[Bis(aminomethyl)pentamethylenesilane]tetrachloropaltinum(IV), CHEMBL2146204”, with 1.55 µM; and “[Bis(aminomethyl)pentamethylenesilane]dichloropaltinum(II), CHEMBL2146202”, with 2.33 µM.
